This is one part of a sample in which hits are shown more often than they occur.
AMPAR-TARP mod – GluA2-stargazin AMPA receptor complex modulation. O88602+P19491. HEK293 GluA2+stargazin, membrane potential dye (FDSS), glutamate EC50; hits were called plate by plate, in both directions. calls only at 30 µM. 40,000 tested, 3.5% active;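 active means any of four per-well response measures lying three or more SD from its plate-wide compound average, in either direction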
GIRK2 act – GIRK2 channel activators by thallium flux | P48051 | HEK293 GIRK2/NPY4 cells, thallium flux fluorescence | activation (% efficacy), % for hits at 37.5 µM | 34,000 tested, under 10 active | AID 1259324;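 active means primary screen hit, no activity in plain HEK293 cells, and in GIRK2-only cells above 5% efficacy rising with concentration; inactive means the rest, including fluorescent compounds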;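 further: efficacy is normalized control-subtracted fluorescence 15 s after thallium addition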
Target sequence (P48051 whole entry, looked up): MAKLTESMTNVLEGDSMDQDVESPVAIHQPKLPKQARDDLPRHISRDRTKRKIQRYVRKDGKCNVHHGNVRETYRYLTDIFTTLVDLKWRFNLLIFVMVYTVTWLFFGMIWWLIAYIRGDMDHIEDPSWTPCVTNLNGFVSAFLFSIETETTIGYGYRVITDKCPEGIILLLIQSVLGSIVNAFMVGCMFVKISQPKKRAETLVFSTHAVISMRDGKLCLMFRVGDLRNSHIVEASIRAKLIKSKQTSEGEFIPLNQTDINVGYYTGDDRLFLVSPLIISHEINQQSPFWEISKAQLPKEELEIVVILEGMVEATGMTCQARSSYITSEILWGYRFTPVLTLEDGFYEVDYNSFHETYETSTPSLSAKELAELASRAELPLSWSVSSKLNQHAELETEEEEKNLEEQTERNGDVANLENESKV
Numbers without * were called inactive; i = inactive; . = no result shown; + = active, no number.

SMILES | AMPAR-TARP mod | GIRK2 act
O=C(CN(c1ccc(F)cc1)S(=O)(=O)c1cccnc1)N1CCN(c2ccccc2)CC1 | i | i
Cn1c(=O)c2c(nc(N3CCCCCC3)n2CC(O)COc2ccccc2)n(C)c1=O (stereo not given) | i | .
CCc1ccc(S(=O)(=O)Nc2ccc3c(c2)N(C(=O)C2CC2)CC3)s1 | + | i
CCn1c(=O)c2c(nc3n(-c4cc(OC)ccc4OC)c(-c4ccccc4)cn23)n(C)c1=O | i | i
CSc1nn(CC(=O)Nc2ccc3c(c2)OCO3)c(N)c1S(C)(=O)=O | i | i
COCCNC(=O)C1(c2cc(-c3cccs3)on2)CC1 | . | i
O=S(=O)(NCCOc1ccc2nnc(-c3ccccc3)n2n1)c1cccc(Cl)c1 | . | i
COc1cn2c(cc1=O)C(=O)N(CCNC(=O)c1ccc(C(C)(C)C)cc1)CC2 | i | i
O=C(CCCS(=O)(=O)c1ccccc1)Nc1nc2c(s1)Cc1ccccc1-2 | i | i
COc1ccc(-n2c(=O)c3ccccc3n(CC(=O)NCc3ccc(C)cc3)c2=O)cc1 | i | .
O=C(/C=C/c1ccco1)N1CCC(c2nnc(-c3ccco3)s2)CC1 | i | i
O=S(=O)(c1ccccc1F)N1CCN(c2ccc3nnc(-c4ccco4)n3n2)CC1 | + | i
O=S(=O)(NCC1COC2(CCCCC2)O1)c1ccc(Cl)cc1 (stereo not given) | + | i
NC1=NC(=O)C(CC(=O)Nc2ccc(OC(F)(F)F)cc2)S1 (stereo not given) | i | .
Cc1c(C)n2c3c(=O)n(CCN4CCCCC4)c(=O)n(C)c3nc2n1C1CCCC1 | i | i
CN(C)C(CNS(=O)(=O)c1ccccc1[N+](=O)[O-])c1ccco1 (stereo not given) | i | .
O=C(Nc1ccc2c(c1)CN(C(=O)C1CC1)CC2)c1ccsc1 | i | i
O=C(NCCOc1ccc(F)cc1)C(=O)NCc1cccs1 | . | i
O=C(NCCc1ccccc1)NCC1CCN(C(=O)COc2ccccc2)CC1 | i | i
CCOCCn1c(=O)c2c(nc3n2CC(C)CN3c2ccc(Br)cc2)n(C)c1=O (stereo not given) | i | .
Cc1cc(=O)[nH]c(-n2nc(-c3ccco3)cc2NC(=O)C2CC2)n1 | + | i
O=C(Nc1ccc(F)c(F)c1)c1n[nH]c2ccccc12 | + | .
O=C(CNS(=O)(=O)c1ccc(Cl)cc1)N1CCOC(c2ccccc2)C1 (stereo not given) | . | i
O=S(=O)(c1ccc(Cl)s1)N1CCN(c2ccc(-c3ccco3)nn2)CC1 | i | i
Cc1nnc2ccc(OCCNS(=O)(=O)c3ccc(-c4ccccc4)cc3)nn12 | i | i
SMILES | AMPAR-TARP mod | GIRK2 act
CC(=O)Nc1ccc(S(=O)(=O)Nc2ccc3c(c2)N(C(=O)C2CC2)CC3)cc1 | i | i
O=C(NCC(O)(c1cccs1)C1CC1)NC1CCCCC1 (stereo not given) | + | i
O=C(CCc1csc(NS(=O)(=O)c2ccc(F)cc2)n1)Nc1ccc(Cl)cc1 | + | i
O=C(Nc1cccc([N+](=O)[O-])c1)c1ccc(=O)n(Cc2cccc([N+](=O)[O-])c2)c1 | i | i
O=S(=O)(Cc1ccccc1)N1CCN(Cc2nc(-c3ccco3)cs2)CC1 | i | i
CCOc1ccc(-c2ccc(=O)n(CCNS(=O)(=O)c3ccc(OC)cc3OC)n2)cc1 | i | .
O=C(Nc1ccccc1Br)c1n[nH]nc1Nc1cccc(Cl)c1 | i | i
O=C(Nc1ccccc1C(F)(F)F)c1ccc(N2C(=O)c3ccccc3C2=O)cc1 | i | i
CCOc1ccc(-n2nnnc2SC(C)C(=O)Nc2cccc(C(C)=O)c2)cc1 (stereo not given) | + | .
CC(=O)Nc1sc2c(c1-c1nc3ccccc3s1)CCN(Cc1ccccc1)C2 | i | .
COc1ccc(-c2csc(NC(=O)c3ccc(S(=O)(=O)C(C)C)cc3)n2)cc1OC | i | .
Cc1cc(C(=O)Nc2ccc3c(c2)CN(C(=O)c2cccs2)CC3)no1 | i | i
Cc1nn2c(NCCCN3CCOCC3)cc(C(C)C)nc2c1-c1ccccc1 | i | i
O=C(Cn1nc(S(=O)(=O)c2ccccc2)ccc1=O)Nc1ccccc1F | i | i
Cc1cc(C(C)(C)C)cc(S(=O)(=O)Nc2c(C)n(C)n(-c3ccccc3)c2=O)c1C | + | .
COc1ccc(OC)c(NC(=O)c2nn(-c3ccc(F)cc3)cc2OCc2ccccc2)c1 | i | i
Cc1ccc(CN2C(=O)NC3(CCN(C(=O)Nc4ccc(F)c(Cl)c4)CC3)C2=O)cc1 | + | i
O=C(c1ccco1)N1CCc2ccc(NS(=O)(=O)Cc3ccccc3)cc21 | i | i
CCN(CC)C(=O)CSc1ccnc2c1c(=O)n(C)c(=O)n2C | i | i
O=C(Cn1c(=O)c(CNc2ccccc2)cc2cc3c(cc21)OCCO3)Nc1ccc2c(c1)OCCO2 | i | i
O=C(NCc1cccc2ccccc12)Nc1ccc2c(c1)N(C(=O)C1CCCC1)CC2 | i | i
Cc1cccc(NC2SC(=O)N(Cc3ccccc3)C2=O)c1 (stereo not given) | + | i
O=C(NCC1CCN(C(=O)c2cc3ccccc3o2)CC1)c1cc(-c2ccccc2)on1 | + | i
CC1Cc2cc(-c3cc(CC(=O)NCc4ccco4)no3)ccc2O1 (stereo not given) | + | i
COC(=O)c1ccccc1NC(=O)CSc1nccnc1N1CCSCC1 | + | i
SMILES | AMPAR-TARP mod | GIRK2 act
OC(COC12CC3CC(CC(C3)C1)C2)CN1CCN(Cc2ccccc2)CC1 (stereo not given) | i | .
O=C(Nc1cccc(-c2cnc3n2CCC3)c1)c1cc2ccccc2oc1=O | + | i
O=S(=O)(c1ccc(Cl)c2ccccc12)N1CCCCC1 | i | .
COc1ccc(S(=O)(=O)CCC(=O)N(Cc2ccccc2)c2nc3ccccc3s2)cc1 | i | i
O=C(CCCS(=O)(=O)c1ccccc1)Nc1ccccc1Oc1ccccc1 | i | i
CC(O)(CNC(=O)c1ccccc1)c1ccccc1 (stereo not given) | i | i
COc1ccc(OCC(=O)Nc2ccc(CC(=O)N3CCOCC3)cc2)cc1 | + | i
Cc1cc(C)n(CCN2CCCN(S(=O)(=O)c3ccc(C(F)(F)F)cc3)CC2)n1 | i | i
O=C(NCCCN1CCOC(c2ccccc2)C1)C(=O)NC1CCCCCC1 (stereo not given) | . | i
COc1cccc2sc(N(CCN(C)C)C(=O)c3cc(C)nn3C)nc12 | + | i
COc1ccc(S(=O)(=O)CCC(=O)Nc2nc3cc(OC)c(OC)cc3s2)cc1 | i | i
CCSc1ccccc1C(=O)N1CCN(c2ncnc3c2nnn3-c2ccc(OC)cc2)CC1 | + | .
CC(C)NC(=O)Cn1cc(-c2nc(-c3cnccn3)no2)ccc1=O | i | i
CC1CCN(c2nc3c(c(=O)[nH]c(=O)n3C)n2CC(O)COc2ccc(Cl)cc2)CC1 (stereo not given) | i | .
CC(C)Cn1c(SCC#N)nc2cc(C(=O)NC(C)C)ccc2c1=O | i | .
O=C(NCC(c1ccsc1)N1CCc2ccccc2C1)C1CC1 (stereo not given) | + | i
O=C(CCCCn1c(=O)[nH]c2ccccc2c1=O)NC1CCCCC1 | i | i
CC(=O)Nc1nc(CC(=O)N2CCN(c3ncccn3)CC2)cs1 | i | .
O=C(CC1Nc2cccc3cccc(c23)NC1=O)Nc1cccc(C(F)(F)F)c1 (stereo not given) | + | .

Bioassay records: PubChem, several laboratories
